Results reported in the supplement of paper PMC12669032.
Values without a mark were called inactive.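 The calls were made as follows: active = AUC reduced over 20% with Padj below 0.05 in at least 2 of 3 replicates; inactive = otherwise.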

Tests used:
Assay in all cases: growth AUC relative to DMSO control (median of replicates) (fraction); higher = more growth (less inhibition), active = hit call of the paper
Conditions in all cases: 20 µM; 24 h
Akkermansia muciniphila = test system: Akkermansia muciniphila
Outline: (§1)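 For each compound at 20 µM (1% DMSO), gut bacterial monocultures seeded at OD600 0.05 grew anaerobically in mGAM at 37 °C in round-bottom 96-well plates. Hourly OD600 readings over 24 h gave growth curves whose minimum OD was set to 0. Area under these curves was normalised to the plate median of solvent-only wells, or to row and column medians on the industrial chemical plate. Values are medians of three biological replicates grown on separate days.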

Bacteroides caccae = test system: Bacteroides caccae
Outline: as §1

Bacteroides clarus = test system: Bacteroides clarus
Outline: as §1

Bacteroides dorei = test system: Bacteroides dorei
Outline: as §1

Bacteroides stercoris = test system: Bacteroides stercoris
Outline: as §1

[1] = test system: Bacteroides thetaiotaomicron
Outline: as §1

Bacteroides uniformis = test system: Bacteroides uniformis
Outline: as §1

[2] = test system: Bifidobacterium longum subsp. longum
Outline: as §1

Clostridium difficile = test system: Clostridium difficile
Outline: as §1

Collinsella aerofaciens = test system: Collinsella aerofaciens
Outline: as §1

Coprococcus comes = test system: Coprococcus comes
Outline: as §1

Escherichia coli ED1a = test system: Escherichia coli ED1a
Outline: as §1

Escherichia coli IAI1 = test system: Escherichia coli IAI1
Outline: as §1

Eubacterium rectale = test system: Eubacterium rectale
Outline: as §1

[3] = test system: Fusobacterium nucleatum subsp. animalis
Outline: as §1

Lactobacillus gasseri = test system: Lactobacillus gasseri
Outline: as §1

Lactobacillus paracasei = test system: Lactobacillus paracasei
Outline: as §1

Odoribacter splanchnicus = test system: Odoribacter splanchnicus
Outline: as §1

[4] = test system: Parabacteroides distasonis
Outline: as §1

Parabacteroides merdae = test system: Parabacteroides merdae
Outline: as §1

Structure (SMILES) | growth AUC (Akkermansia muciniphila) | growth AUC (Bacteroides caccae) | growth AUC (Bacteroides clarus) | growth AUC (Bacteroides dorei) | growth AUC (Bacteroides stercoris) | growth AUC [1] | growth AUC (Bacteroides uniformis) | growth AUC [2] | growth AUC (Clostridium difficile) | growth AUC (Collinsella aerofaciens) | growth AUC (Coprococcus comes) | growth AUC (Escherichia coli ED1a) | growth AUC (Escherichia coli IAI1) | growth AUC (Eubacterium rectale) | growth AUC [3] | growth AUC (Lactobacillus gasseri) | growth AUC (Lactobacillus paracasei) | growth AUC (Odoribacter splanchnicus) | growth AUC [4] | growth AUC (Parabacteroides merdae)
c1cc2ccc3cccc4ccc(c1)c2c34 | 0.918 | 0.992 | 1 | 0.997 | 1.01 | 0.997 | 1.02 | 0.948 | 0.959 | 0.946 | 0.914 | 0.958 | 0.982 | 1.04 | 0.945 | 0.993 | 0.934 | 1 | 0.751 (active) | 0.976
O=P(OC(CCl)CCl)(OC(CCl)CCl)OC(CCl)CCl | 1.09 | 0.845 | 0.999 | 0.87 | 1.3 | 0.947 | 0.868 | 1.05 | 0.9 | 0.948 | 0.89 | 1.01 | 1 | 1.07 | 1.11 | 0.905 | 1.03 | 0.613 | 0.5 (active) | 0.911
CCSC(=O)N1CCCCCC1 | 0.873 | 1.05 | 0.974 | 1 | 1 | 0.995 | 0.966 | 0.992 | 0.992 | 0.981 | 1.02 | 0.991 | 0.993 | 0.977 | 1.06 | 1.06 | 0.954 | 0.947 | 0.997 | 1
N#CCNC(=O)c1cnccc1C(F)(F)F | 0.888 | 1.01 | 0.959 | 1 | 0.966 | 0.988 | 0.99 | 0.961 | 0.99 | 1.01 | 0.993 | 1.01 | 0.961 | 0.97 | 0.991 | 1.06 | 0.974 | 1.02 | 1.02 | 1.03
COP(=S)(OC)SC(CC(=O)O)C(=O)O (stereo not given) | 0.974 | 1.01 | 0.963 | 0.986 | 1.06 | 0.991 | 0.99 | 1.01 | 1 | 1.05 | 1.01 | 1.02 | 0.974 | 0.884 | 1.01 | 1.03 | 0.972 | 1.14 | 0.956 | 0.976
COP(=O)(NC(C)=O)SC (stereo not given) | 0.941 | 1.01 | 0.993 | 0.992 | 1.02 | 0.978 | 0.979 | 0.96 | 1.01 | 1.04 | 0.979 | 1.01 | 0.993 | 0.921 | 0.99 | 1.1 | 1.02 | 0.999 | 1.06 | 1.01
COP(=S)(OC)SCN1C(=O)c2ccccc2C1=O | 0.901 | 0.971 | 0.966 | 1 | 0.97 | 0.978 | 0.975 | 0.951 | 0.94 | 0.965 | 1 | 1 | 0.991 | 0.967 | 0.947 | 1.11 | 0.986 | 0.968 | 0.982 | 0.988
CC(C)=CC1C(C(=O)OCc2cccc(Oc3ccccc3)c2)C1(C)C (mixture of isomers) | 1.21 | 0.961 | 0.994 | 0.917 | 1.01 | 1 | 0.991 | 0.864 | 1.02 | 0.914 | 0.992 | 0.975 | 0.974 | 1.06 | 1.11 | 0.767 | 1.02 | 1.03 | 0.924 | 0.956
O=[N+]([O-])c1c(Cl)c(Cl)c(Cl)c(Cl)c1Cl | 0.814 | 0.777 | 0.816 | 0.972 | 0.986 | 0.915 | 0.917 | 0.808 | 1.01 | 1.04 | 0.821 | 1 | 1.01 | 0.909 | 0.942 | 1.16 | 0.945 | 0.946 | 0.969 | 0.942
CC1=C(C(=O)Nc2ccccc2)SCCO1 | 0.979 | 1.02 | 1 | 0.982 | 1.21 | 1.04 | 0.993 | 0.956 | 1 | 1.03 | 0.998 | 1 | 1.04 | 1.06 | 1.09 | 0.993 | 1.04 | 0.985 | 1 | 1.01
CC(=O)O.CCCCCCCCCCCCN=C(N)N | 1.28 | 1.02 | 0.988 | 0.985 | 1.17 | 1.01 | 0.986 | 0.917 | 1 | 0.972 | 1.02 | 1.02 | 1.02 | 1.04 | 1.04 | 0.794 | 1.02 | 1.02 | 0.933 | 0.996
COP(=O)(OC)SCn1c(=O)oc2cc(Cl)cnc21 | 0.883 | 1.02 | 0.983 | 1.02 | 1.01 | 1.01 | 1.03 | 1.01 | 1 | 1.03 | 1.11 | 1.01 | 1 | 0.986 | 0.983 | 1.08 | 1.05 | 1 | 1.08 | 1
O=[N+]([O-])NC1=NCOCN1Cc1cnc(Cl)s1 | 1.23 | 0.994 | 1.04 | 1.01 | 1.19 | 0.979 | 0.964 | 0.917 | 0.999 | 0.971 | 0.971 | 0.992 | 0.997 | 1.1 | 1.15 | 0.809 | 0.988 | 1.04 | 1.01 | 0.965
FC(F)C(F)(F)OCC(Cn1cncn1)c1ccc(Cl)cc1Cl (stereo not given) | 0.949 | 0.967 | 0.921 | 0.924 | 0.957 | 0.921 | 0.957 | 0.967 | 0.985 | 0.93 | 0.979 | 0.972 | 0.966 | 0.804 | 1.02 | 0.912 | 0.841 | 0.981 | 0.951 | 0.932
Cc1cnc2c(C(=O)O)c(Cl)ccc2c1 | 0.939 | 0.996 | 0.986 | 1.03 | 1.03 | 0.995 | 1.04 | 0.967 | 0.995 | 1.01 | 0.983 | 0.977 | 0.987 | 0.934 | 0.952 | 0.952 | 1.05 | 0.968 | 0.967 | 1.01
COC(=O)COc1cc(Cl)c(Cl)cc1Cl | 0.868 | 1.01 | 0.952 | 1 | 1.01 | 0.97 | 0.966 | 0.906 | 1.01 | 1 | 0.967 | 0.976 | 1.02 | 0.914 | 0.981 | 1.18 | 1.11 | 0.974 | 0.983 | 0.99
